# Results from PubChem BioAssay (NCATS).
# Where “and” joins values, the source holds several entries; their conditions need not be identical. Equal values may be shown once. Inconclusive results are not listed. For some assays here: Results with a measured potency or affinity are listed apart. Calls of active or inactive are those of the source.
# What was measured:
# [1] = Ebola virus entry assay, green fluorescence channel
# [2] = Ebola virus entry assay, ratio channel
# [3] = qHTS Assay for Identifying Gametocytocidal Compounds (AID 743244; active = well fitted curve in the direction sought with a large enough effect; an effect the other way counts as inactive or inconclusive; note: potency is the fitted concentration of half-maximal effect;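 for max response: % is set by controls: 0 for no effect and ±100 for the full control effect; actives lower the fluorescent signal which means gametocytes are killed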); settings: P. falciparum 3D7 stage III-V gametocytes, alamarBlue, 72 h; max response: stronger effect = lower value
# Summary of the method: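 Compounds are pinned into medium, gametocytes (stage III–V, 3D7, 20,000 cells/well) added, and plates held 72 h at 37 °C in 5% CO2. AlamarBlue follows for 24 h before fluorescence reading.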
# [4] = qHTS profiling of the MIPE4 collection as inhibitors of Plasmodium falciparum (3D7) proliferation (AID 743344);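 note: scaled between DMSO vehicle wells and 0.29 µM artemisinin as full inhibition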; settings: P. falciparum 3D7 in erythrocytes, SYBR Green DNA fluorescence, 72 h; at 28.5 µM (top of the series) unless noted
# Summary of the method: (§1)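 Parasite DNA was quantified by SYBR Green I fluorescence (ex 485, em 535 nm) after overnight lysis in saponin/Triton buffer at room temperature. Cultures at 0.3% parasitemia and 2.5% hematocrit were first exposed to compound for 72 h at 37 C; signals were normalised to artemisinin (0.29 uM) and vehicle wells.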
# [5] = qHTS profiling of the MIPE4 collection as inhibitors of Plasmodium falciparum (DD2) proliferation (AID 743345); settings: P. falciparum Dd2 in erythrocytes, SYBR Green DNA, 72 h; at 28.5 µM (top of the series) unless noted
# Summary of the method: as §1
# [6] = qHTS profiling of the MIPE4 collection as inhibitors of Plasmodium falciparum (DD2) proliferation (Rep 2) (AID 743346); settings: P. falciparum Dd2 in erythrocytes, SYBR Green DNA, 72 h; at 28.5 µM (top of the series) unless noted
# Summary of the method: as §1
# [7] = qHTS profiling of the MIPE4 collection as inhibitors of Plasmodium falciparum (HB3) proliferation (AID 743347);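 note: plate controls were DMSO vehicle wells for no effect and artemisinin wells for full effect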; settings: P. falciparum HB3 in erythrocytes, SYBR Green DNA, 72 h; at 28.5 µM (top of the series) unless noted
# Summary of the method: as §1
# [8] = Ebola virus entry assay, blue channel fluorescence
# [9] = Ebola virus entry assay, green fluorescence channel; remark: listed apart in the source
# [10] = qHTS for Activators of Parkin Expression: LOPAC Validation Assay (FLuc Reporter) (AID 720573; active = well fitted curve in the direction sought with a large enough effect; an effect the other way counts as inactive or inconclusive;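 note: 0% = DMSO and 100% = positive control compounds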); settings: Cell line, PRKN promoter firefly luciferase reporter, vehicle wells = 0, positive control = 100%; series mostly up to 46.1 µM
# Summary of the method: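 FLuc luminescence read-out from a neuronal line expressing a Parkin-promoter-driven coincidence reporter. Cells treated 24 h at 37 C, 5% CO2 with compounds at 7 concentrations; signal increase normalized to DMSO and positive control.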
# [11] = target: T1, Hexokinase-4 (Homo sapiens) + Glucokinase regulatory protein (Homo sapiens) (UniProt P35557+Q14397); experiment: qHTS assay for inhibitors of recombinant human GCK-GKRP interaction: Diaphorase-coupled assay (AID 743205; active = well fitted curve in the direction sought with a large enough effect; an effect the other way counts as inactive or inconclusive); settings: G6PDH/diaphorase resorufin fluorescence; series mostly up to 57.5 µM
# T1 sequence (P35557 whole entry, looked up): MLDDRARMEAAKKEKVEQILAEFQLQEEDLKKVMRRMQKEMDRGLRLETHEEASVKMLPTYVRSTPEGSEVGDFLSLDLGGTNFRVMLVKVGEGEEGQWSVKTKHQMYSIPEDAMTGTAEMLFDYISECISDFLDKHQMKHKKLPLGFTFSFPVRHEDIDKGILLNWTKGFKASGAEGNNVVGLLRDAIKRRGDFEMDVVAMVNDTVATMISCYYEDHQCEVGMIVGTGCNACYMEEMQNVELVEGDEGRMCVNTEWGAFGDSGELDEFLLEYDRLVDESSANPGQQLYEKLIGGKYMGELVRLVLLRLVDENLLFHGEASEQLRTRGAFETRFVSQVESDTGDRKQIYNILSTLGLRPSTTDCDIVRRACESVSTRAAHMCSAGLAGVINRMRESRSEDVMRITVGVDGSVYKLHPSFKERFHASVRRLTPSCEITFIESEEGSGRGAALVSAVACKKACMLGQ
# T1 sequence (Q14397 whole entry, looked up): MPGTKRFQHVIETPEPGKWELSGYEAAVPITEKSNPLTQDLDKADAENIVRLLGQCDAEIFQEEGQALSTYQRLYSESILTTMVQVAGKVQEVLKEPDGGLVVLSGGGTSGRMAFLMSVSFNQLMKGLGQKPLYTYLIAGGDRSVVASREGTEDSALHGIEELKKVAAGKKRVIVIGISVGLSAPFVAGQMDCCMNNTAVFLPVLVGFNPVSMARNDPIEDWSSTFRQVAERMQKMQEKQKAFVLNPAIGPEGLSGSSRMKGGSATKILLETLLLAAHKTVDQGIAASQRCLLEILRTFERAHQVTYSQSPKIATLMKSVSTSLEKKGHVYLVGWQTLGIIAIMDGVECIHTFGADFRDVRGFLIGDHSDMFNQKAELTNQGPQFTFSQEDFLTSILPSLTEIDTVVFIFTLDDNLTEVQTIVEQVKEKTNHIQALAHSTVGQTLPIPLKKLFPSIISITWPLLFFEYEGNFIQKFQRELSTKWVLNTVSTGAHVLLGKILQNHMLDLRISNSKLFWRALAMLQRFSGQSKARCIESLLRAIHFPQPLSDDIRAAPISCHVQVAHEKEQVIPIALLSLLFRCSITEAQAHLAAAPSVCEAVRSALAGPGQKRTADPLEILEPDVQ
# Summary of the method: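 Resorufin fluorescence (525/590 nm), read each minute over 30 min, reports GCK activity coupled via G6PDH and diaphorase. Reaction: 10 nM GST-GCK, 10 nM FLAG-GKRP, 5 mM glucose, 0.4 mM ATP, 0.15 mM NADP+, 0.1 mM resazurin.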
# [12] = target: T1, Hexokinase-4 (Homo sapiens) + Glucokinase regulatory protein (Homo sapiens); experiment: qHTS assay for inhibitors of recombinant human GCK-GKRP interaction: ADP-Glo assay (AID 743206; active = well fitted curve in the direction sought with a large enough effect; an effect the other way counts as inactive or inconclusive;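 note: plate controls were DMSO plus enzyme for no effect and no enzyme for full effect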); settings: ADP-Glo luminescence, 60 min, 0% = vehicle-only wells with enzyme present; series mostly up to 76.9 µM
# Summary of the method: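 Pin-transferred compounds meet a 15 nM GST-GCK/15 nM FLAG-GKRP/2 uM S6P mix (dispense concentrations). ATP is then added to 0.4 mM final with 5 mM glucose, and the reaction runs 60 min at room temperature. ADP is quantified luminescently.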
# [13] = qHTS assay for small molecule agonists of the antioxidant response element (ARE) signaling pathway measured by Nrf2-dependant transcriptional activity (AID 720636; active = well fitted curve in the direction sought with a large enough effect in the repeat runs; an effect the other way counts as inactive or inconclusive; note: % of control where 0% means no effect); settings: ARE-luc HepG2, Nrf2 luciferase reporter, 16 h; series mostly up to 92.4 µM
# Summary of the method: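 ARE-luc HepG2 cells carrying an Nrf2-responsive luciferase reporter were plated in medium with 1% dialyzed FBS, left 6 hr at 37 C to attach, then exposed to compound for 16 hr. Luciferase luminescence was read after ONE-Glo addition.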
# [14] = qHTS assay for small molecule agonists of the antioxidant response element (ARE) signaling pathway measured by Nrf2-dependant transcriptional activity - cell viability counter screen (AID 720653; active = well fitted curve in the direction sought with a large enough effect in the repeat runs; an effect the other way counts as inactive or inconclusive; note: % is set by controls: 0 for no effect and ±100 for the full control effect); settings: ARE-bla HepG2 viability, CellTiter-Glo ATP luminescence, 16 h; stronger effect = lower value
# Summary of the method: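 Cytotoxicity counter screen: intracellular ATP quantified by CellTiter-Glo luminescence in the same ARE-bla HepG2 plates, after 16 h compound exposure and a 2 h beta-lactamase substrate step.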
# [15] = qHTS assay for cell viability of HEK293 cells (AID 743288; active = well fitted curve in the direction sought with a large enough effect; an effect the other way counts as inactive or inconclusive; note: % is set by controls: 0 for no effect and ±100 for the full control effect; nearly all actives have a fitted effect of over 50% in size); settings: ATP luminescence (CellTiter-Glo), 18 h, stronger effect = lower value
# Summary of the method: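 ATP luminescence (CellTiter-Glo) reports metabolically competent cell number after parental HEK293 cells, 2,000/well, were treated with DMSO-dissolved compounds for 18 h at 37 C; reagent incubation 30 min, room temperature.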
# [16] = qHTS assay for small molecule antagonists of the retinoid-related orphan receptor gamma (ROR-gamma) signaling pathway - cell viability counter screen (AID 720652; active = well fitted curve in the direction sought with a large enough effect in the repeat runs; an effect the other way counts as inactive or inconclusive;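 note: CHO reporter cells with doxycycline-induced ROR-gamma expression; compound exposure lasted 16 hr before ATP read; % is set by controls: 0 for no effect and ±100 for the full control effect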); settings: RORgamma reporter cell line viability counter screen; series mostly up to 92.2 µM
# Summary of the method: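 ATP-based viability readout in the ROR-gamma reporter CHO cells after 16 hr compound exposure under doxycycline induction.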
# Throughout, for efficacy: 0% is about no effect.
compound,measurement,setting,value
Nc1ccc([N+](=O)[O-])c(C(F)(F)F)c1,efficacy,[1],-37.2% (inactive)
same,outcome,[2],inactive
C[C@H](N)C(=O)c1ccccc1,max response,[3],39.4% (inactive) and -13% (inactive)
same,efficacy,[1],31.4% (inactive)
CCN(CC)CCc1c[nH]c2ccccc12,max response,[3],14.8% (inactive)
same,efficacy,[1],21.6% (inactive)
same,outcome,[2],inactive
COC1CC(=C(c2cccs2)c2cccs2)C[N+](C)(C)C1 (stereo unspecified),Potency,[3],8.91 µM (active)
same,efficacy,[1],18.8% (inactive)
C#C[C@]1(O)CC[C@H]2[C@@H]3CCC4=CC(=O)CC[C@]4(C)[C@H]3CC[C@@]21C,max response,[3],15.4% (inactive) and 2.46% (inactive)
same,efficacy,[1],-17.3% (inactive)
same,outcome,[2],inactive
CN1C(=O)COc2c(C(=O)NC3CN4CCC3CC4)cc(Cl)cc21 (stereo unspecified),max response,[3],4.3% (inactive)
same,"parasite growth, % of DMSO control",[4],98.1%
same,"parasite growth remaining, % of DMSO control (lower = more inhibition)",[5],78.2%
same,"parasite growth, % of control (lower = inhibition)",[6],95.9%
same,"growth, % of control",[7],86.6%
same,efficacy,[1],-18% (inactive)
O=C(O)/C=C\C(=O)O,max response,[3],2.8% (inactive)
same,efficacy,[1],12.7% (inactive)
NC(=O)CS(=O)C(c1ccccc1)c1ccccc1 (stereo unspecified),max response,[3],-2.53% (inactive)
same,efficacy,[1],-20.1% (inactive)
COc1cc([C@@H]2c3cc4c(cc3[C@@H](O[C@@H]3O[C@@H]5CO[C@@H](C)O[C@H]5[C@H](O)[C@H]3O)[C@H]3COC(=O)[C@H]23)OCO4)cc(OC)c1O,outcome,[8],inactive
same,outcome,[9],inactive
C=C(C)[C@H]1CN[C@H](C(=O)O)[C@H]1CC(=O)O,outcome,[10],inactive
same,outcome,[11],inactive
same,outcome,[12],inactive
same,max response,[3],5.55% (inactive) and 38.6% (inactive)
same,efficacy,[1],-11.7% (inactive)
CCN(CC)C(=O)[C@@H]1C=C2c3cccc4[nH]cc(c34)C[C@H]2N(C)C1,Potency,[3],63.1 µM (active)
same,efficacy,[1],49.3% (inactive)
same,outcome,[2],inactive
CC(C)OC(=O)OCOP(=O)(CO[C@H](C)Cn1cnc2c(N)ncnc21)OCOC(=O)OC(C)C,"parasite growth, % of DMSO control",[4],292%
same,"parasite growth remaining, % of DMSO control (lower = more inhibition)",[5],79.8%
same,"parasite growth, % of control (lower = inhibition)",[6],74.1%
same,"growth, % of control",[7],345%
same,efficacy,[1],-18.7% (inactive)
CCCc1nc(C(C)(C)O)c(C(=O)OCc2oc(=O)oc2C)n1Cc1ccc(-c2ccccc2-c2nn[nH]n2)cc1,outcome,[8],inactive
same,outcome,[9],inactive
O=c1[nH]oc2c1CCNC2,outcome,[10],inactive
same,outcome,[11],inactive
same,outcome,[12],inactive
same,max response,[3],1.24% (inactive) and 27.1% (inactive)
same,efficacy,[1],22.4% (inactive)
CNC(C)(C)Cc1ccccc1,max response,[3],20.1% (inactive)
same,efficacy,[1],-14.9% (inactive)
same,outcome,[2],inactive
[N-]=[N+]=CC(=O)OC[C@H](N)C(=O)O,outcome,[13],inactive
same,max response,[14],-15% (inactive)
same,max response,[3],-0.674% (inactive)
same,max response,[15],0.519% (inactive)
same,efficacy,[1],10.3% (inactive)
CN1C(=O)CCS(=O)(=O)C1c1ccc(Cl)cc1 (stereo unspecified),outcome,[10],inactive
same,outcome,[11],inactive
same,outcome,[12],inactive
same,max response,[3],-2.23% (inactive) and 6.27% (inactive)
same,"parasite growth, % of DMSO control",[4],98.6%
same,"parasite growth remaining, % of DMSO control (lower = more inhibition)",[5],91.5%
same,"parasite growth, % of control (lower = inhibition)",[6],126%
same,"growth, % of control",[7],109%
same,efficacy,[1],19.9% (inactive)
CN1C(=O)NC(=O)C(C)(C2=CCCCC2)C1=O (stereo unspecified),max response,[3],8.57% (inactive) and 23.3% (inactive)
same,efficacy,[1],10.3% (inactive)
same,outcome,[2],inactive
O=[N+]([O-])O[C@H]1CO[C@H]2[C@@H]1OC[C@H]2O[N+](=O)[O-],max response,[3],30.8% (inactive)
same,efficacy,[1],-25.2% (inactive)
CCC1(CC)C(=O)C=CNC1=O,max response,[3],-13.9% (inactive)
same,efficacy,[1],-31% (inactive)
same,outcome,[2],inactive
Cn1c(=O)c2[nH]cnc2n(C)c1=O,"parasite growth, % of DMSO control",[4],85.4%
same,"parasite growth, % of control (lower = inhibition)",[6],114%
same,"growth, % of control",[7],96.9%
same,efficacy,[1],-18.7% (inactive)
CC1(C)S[C@@H]2[C@H](NC(=O)[C@H](N)c3ccc(O)cc3)C(=O)N2[C@H]1C(=O)O,outcome,[8],inactive
same,outcome,[9],inactive
O=C(O)c1ccccc1S,max response,[3],58.9% (inactive)
same,efficacy,[1],16.8% (inactive)
NC(=O)CC[C@@H]1NC(=O)[C@H](Cc2ccccc2)NC(=O)[C@H](Cc2ccc(O)cc2)NC(=O)[C@@H](N)CSSC[C@@H](C(=O)N2CCC[C@H]2C(=O)N[C@@H](CCCN=C(N)N)C(=O)NCC(N)=O)NC(=O)[C@H](CC(N)=O)NC1=O,outcome,[8],inactive
same,outcome,[9],inactive
CC(C)c1c(CN(C)C(C)Cc2ccccc2)n(C)n(-c2ccccc2)c1=O (stereo unspecified),max response,[3],12.8% (inactive)
same,efficacy,[1],-15% (inactive)
NNc1ccccc1,max response,[3],-4.92% (inactive)
same,efficacy,[1],-13.5% (inactive)
same,outcome,[2],inactive
C[C@H]1[C@@H]2Cc3ccc(O)cc3[C@@]1(C)CCN2C,max response,[3],2.87% (inactive)
same,efficacy,[1],67.4% (inactive)
same,outcome,[2],inactive
C[C@]12CC[C@@H]3c4ccc(OC(=O)N(CCCl)CCCl)cc4CC[C@H]3[C@@H]1CC[C@@H]2O,max response,[3],-1.39% (inactive)
same,efficacy,[1],-12.5% (inactive)
CCc1cc2c(s1)-n1c(C)nnc1CN=C2c1ccccc1Cl,max response,[3],2.24% (inactive)
same,efficacy,[1],22% (inactive)
same,outcome,[2],inactive
Oc1ccc(Cl)cc1,outcome,[13],inactive
same,outcome,[16],inactive
same,max response,[14],-5.13% (inactive)
same,max response,[3],-8.53% (inactive)
same,max response,[15],-5.89% (inactive)
same,efficacy,[1],-35.6% (inactive)
CC(C)=CC1C(C(=O)OCN2C(=O)C3=C(CCCC3)C2=O)C1(C)C (stereo unspecified),max response,[3],1.71% (inactive)
same,efficacy,[1],28% (inactive)
same,outcome,[2],inactive
